For some of these results: Potency and affinity values are given separately. Active and inactive are the calls of the source. Unless noted, no rule for the calls is given here.
Experiments:
[1] = HepG2 cytotoxicity, primary screen, cytotoxicity control for P. falciparum antimalarial project, cell-based, ATP luminescence (AID 2303;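 active = inhibition above 50%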;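 also: 0% = DMSO wells and 100% = digitonin-killed cells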); conditions: HepG2 viability, 24-48 h, at 10 µM, active compounds read high
[2] = molecular target: L-lactate dehydrogenase (Plasmodium falciparum (isolate CDC / Honduras)) (UniProt Q27743); assay: PfLDH activity inhibition – cell lysate, 3D7 strain, counter-screen for P. falciparum growth inhibition project (AID 2304);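 also: 0% = vehicle and 100% = reference inhibitor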; conditions: P. falciparum 3D7 crude extract, LDH APAD/NBT absorbance; at 2 µM; active compounds read high
[3] = inhibition of 3D7 malaria parasite growth – strain 3D7 (AID 2306);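 also: 0% = DMSO wells and 100% = chloroquine plus artemisinin control wells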; conditions: P. falciparum 3D7 erythrocytic growth, LDH absorbance, 72 h; at 2 µM; active compounds read high
[4] = molecular target: Calcium-dependent protein kinase 1 (Plasmodium falciparum (isolate 3D7)) (UniProt P62344); assay: PfCDPK1 kinase inhibitors, biochemical, TCAMS library (AID 1159585; cut-off not given, nearly all actives have IC50 up to about 0.98 µM;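 also: inhibitors leave more ATP so luminescence rises with inhibition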); conditions: recombinant PfCDPK1, Kinase-Glo ATP depletion luminescence
[5] = molecular target: Plasmodium falciparum protein kinase 6 (PK6, PF3D7_1337100) (UniProt Q8IDW1); assay: PfPK6 kinase inhibitors, biochemical, TCAMS library (AID 1159586); conditions: recombinant PfPK6, Kinase-Glo ATP depletion luminescence
[6] = molecular target: Protein kinase 7 (PK7), Plasmodium falciparum 3D7 (PF3D7_0213400) (UniProt Q7YTF7); assay: inhibition of Plasmodium PK7 catalytic activity – biochemical, TCAMS antimalarial set, Kinase-Glo luminescence (AID 1159587); conditions: recombinant PfPK7, Kinase-Glo ATP depletion luminescence
[7] = molecular target: Calcium-dependent protein kinase 4 (Plasmodium falciparum (isolate 3D7)) (UniProt Q8IBS5); assay: PfCDPK4 kinase inhibitors, biochemical, TCAMS library (AID 1159588; cut-off not given, nearly all actives have IC50 up to about 0.91 µM); conditions: recombinant PfCDPK4, Kinase-Glo ATP depletion luminescence
Calcium-dependent protein kinase 4 (Plasmodium falciparum (isolate 3D7)), sequence (Q8IBS5 whole entry, looked up): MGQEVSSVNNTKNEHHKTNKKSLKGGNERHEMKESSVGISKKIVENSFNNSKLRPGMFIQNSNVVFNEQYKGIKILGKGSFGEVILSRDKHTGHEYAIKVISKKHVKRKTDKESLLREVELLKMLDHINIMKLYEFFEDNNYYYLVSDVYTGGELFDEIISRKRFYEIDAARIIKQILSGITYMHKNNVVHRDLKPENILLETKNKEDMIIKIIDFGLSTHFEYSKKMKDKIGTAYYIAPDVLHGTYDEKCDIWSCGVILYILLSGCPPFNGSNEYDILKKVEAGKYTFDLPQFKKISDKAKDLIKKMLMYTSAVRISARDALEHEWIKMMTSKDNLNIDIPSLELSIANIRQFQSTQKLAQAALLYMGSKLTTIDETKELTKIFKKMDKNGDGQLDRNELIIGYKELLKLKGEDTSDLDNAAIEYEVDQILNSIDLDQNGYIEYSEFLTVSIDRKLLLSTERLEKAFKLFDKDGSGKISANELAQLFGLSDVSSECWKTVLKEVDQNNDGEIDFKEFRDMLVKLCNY

Plasmodium falciparum protein kinase 6 (PK6, PF3D7_1337100), sequence (Q8IDW1 1-305): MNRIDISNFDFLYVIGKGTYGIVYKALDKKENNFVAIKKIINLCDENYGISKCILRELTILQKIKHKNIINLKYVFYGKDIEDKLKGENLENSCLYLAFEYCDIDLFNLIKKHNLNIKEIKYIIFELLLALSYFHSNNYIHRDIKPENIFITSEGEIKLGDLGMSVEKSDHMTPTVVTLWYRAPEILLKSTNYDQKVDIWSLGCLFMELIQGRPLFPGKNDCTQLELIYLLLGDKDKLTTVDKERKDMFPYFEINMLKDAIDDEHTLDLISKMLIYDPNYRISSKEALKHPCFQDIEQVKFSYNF
L-lactate dehydrogenase (Plasmodium falciparum (isolate CDC / Honduras)), sequence (Q27743 whole entry, looked up): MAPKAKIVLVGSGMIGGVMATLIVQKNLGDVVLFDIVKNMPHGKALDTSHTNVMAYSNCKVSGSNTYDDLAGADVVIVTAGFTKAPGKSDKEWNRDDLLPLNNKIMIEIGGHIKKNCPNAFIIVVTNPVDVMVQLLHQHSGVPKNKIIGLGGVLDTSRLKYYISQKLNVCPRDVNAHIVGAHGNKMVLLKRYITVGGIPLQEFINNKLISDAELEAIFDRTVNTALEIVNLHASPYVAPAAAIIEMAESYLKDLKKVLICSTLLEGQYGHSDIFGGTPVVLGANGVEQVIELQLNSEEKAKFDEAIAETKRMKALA
Protein kinase 7 (PK7), Plasmodium falciparum 3D7 (PF3D7_0213400), sequence (Q7YTF7 1-343): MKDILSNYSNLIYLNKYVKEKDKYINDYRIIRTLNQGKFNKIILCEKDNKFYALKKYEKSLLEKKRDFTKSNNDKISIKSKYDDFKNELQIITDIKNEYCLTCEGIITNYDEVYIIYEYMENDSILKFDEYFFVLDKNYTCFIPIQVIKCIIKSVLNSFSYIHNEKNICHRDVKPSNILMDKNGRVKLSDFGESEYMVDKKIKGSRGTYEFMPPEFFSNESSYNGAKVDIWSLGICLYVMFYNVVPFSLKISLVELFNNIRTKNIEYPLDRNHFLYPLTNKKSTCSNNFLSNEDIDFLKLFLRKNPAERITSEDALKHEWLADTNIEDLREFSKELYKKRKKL
Calcium-dependent protein kinase 1 (Plasmodium falciparum (isolate 3D7)), sequence (P62344 whole entry, looked up): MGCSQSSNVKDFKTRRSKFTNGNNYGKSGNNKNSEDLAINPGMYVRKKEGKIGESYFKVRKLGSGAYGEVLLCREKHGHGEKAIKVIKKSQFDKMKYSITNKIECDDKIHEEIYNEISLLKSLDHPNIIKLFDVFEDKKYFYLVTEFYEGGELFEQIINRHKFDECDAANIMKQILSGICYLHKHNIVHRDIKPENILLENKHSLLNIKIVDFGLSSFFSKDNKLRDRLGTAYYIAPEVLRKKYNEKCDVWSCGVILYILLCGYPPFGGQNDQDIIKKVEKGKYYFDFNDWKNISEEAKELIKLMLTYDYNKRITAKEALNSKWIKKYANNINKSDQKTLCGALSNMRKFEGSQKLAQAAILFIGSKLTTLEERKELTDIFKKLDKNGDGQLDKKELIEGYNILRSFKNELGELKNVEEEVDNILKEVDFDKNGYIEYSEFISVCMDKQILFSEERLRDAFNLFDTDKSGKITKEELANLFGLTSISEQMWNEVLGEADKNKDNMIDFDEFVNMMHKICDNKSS

O=C(c1ccccc1)N1CCC[C@](CCCN2CCN(c3ccccc3O)CC2)(c2ccc(Cl)c(Cl)c2)C1
active: growth inhibition [3] 80%
inactive: inhibition [1] 16% | inhibition [2] -3% | outcome [4] | outcome [5] | outcome [6] | outcome [7]

O=C(O)CCSc1ncnc2nc[nH]c12
active: growth inhibition [3] 103%
inactive: inhibition [1] 7% | inhibition [2] 6% | outcome [4] | outcome [5] | outcome [6] | outcome [7]

CN(C)c1ccc(NC(=O)Nc2ccnc3ccccc23)cc1Br
active: growth inhibition [3] 98%
inactive: inhibition [1] 21% | inhibition [2] 3% | outcome [4] | outcome [5] | outcome [6] | outcome [7]

O=C(Nc1cccc(Cl)c1)c1cc2ccccc2cc1O
inactive: inhibition [1] 4% | inhibition [2] -8% | outcome [4] | outcome [5] | outcome [6] | outcome [7]
active: growth inhibition [3] 97%

CNC(=O)c1ccc(/C=C/C(=O)N2CCc3ccc(-c4ccccc4)cc3C2c2cccc(C(F)(F)F)c2)cc1 (centres undefined)
inactive: inhibition [1] 9% | inhibition [2] 5% | outcome [4] | outcome [5] | outcome [6] | outcome [7]
active: growth inhibition [3] 91%

CC(C)CNC(=O)c1ccc(-c2cccc(CN3CCC(N4CCCC4)CC3)c2)nc1
inactive: inhibition [1] 4% | inhibition [2] -3% | outcome [4] | outcome [5] | outcome [6] | outcome [7]
active: growth inhibition [3] 81%

Cc1ccc(Nc2c3ccccc3nc3ccc(C)cc23)cc1
inactive: inhibition [1] 26% | inhibition [2] -2% | outcome [4] | outcome [5] | outcome [6] | outcome [7]
active: growth inhibition [3] 88%

COc1ccc(CCN2CC[C@H](CNc3nc(-c4ccccc4)nc4ccccc34)C2)cc1S(N)(=O)=O
active: inhibition [1] 54% | growth inhibition [3] 85%
inactive: inhibition [2] -4% | outcome [4] | outcome [5] | outcome [6] | outcome [7]

COc1cccc(-c2cc3c(NCc4ccncc4)nccc3s2)c1
active: growth inhibition [3] 87%
inactive: inhibition [1] 0% | inhibition [2] -2% | outcome [4] | outcome [5] | outcome [6] | outcome [7]

COc1cc2ncnc(Nc3ccc(OC(F)(F)c4ccccc4)cc3)c2cc1OC
inactive: inhibition [1] 14% | inhibition [2] 2% | outcome [4] | outcome [5] | outcome [6] | outcome [7]
active: growth inhibition [3] 91%

COc1ccc(NS(=O)(=O)c2ccc(Oc3nc(C)nc4sc5c(c34)CCCC5)cc2)cc1
inactive: inhibition [1] 5% | inhibition [2] -2% | outcome [4] | outcome [5] | outcome [6] | outcome [7]
active: growth inhibition [3] 96%

CCN(CC)CCCN(C(=O)Nc1cc(F)cc(F)c1)c1nc(-c2ccc(F)cc2)cs1
inactive: inhibition [1] 27% | inhibition [2] 0% | outcome [4] | outcome [5] | outcome [6] | outcome [7]
active: growth inhibition [3] 82%

c1ccc2c3c([nH]c2c1)C(c1ccc2c(c1)CCO2)N(c1ncnc(N2CCN(CCCN4CCOCC4)CC2)n1)CC3 (centres undefined)
inactive: inhibition [1] 37% | inhibition [2] -2% | outcome [4] | outcome [5] | outcome [6] | outcome [7]
active: growth inhibition [3] 80%

N#Cc1cc(N(CCCOc2cccc(OC(F)(F)F)c2)Cc2ccccc2C(F)(F)F)ccc1C(F)(F)F
inactive: inhibition [1] 2% | inhibition [2] 0% | outcome [4] | outcome [5] | outcome [6] | outcome [7]
active: growth inhibition [3] 94%

CC(C)CN1C(=O)C(c2ccc(F)c(F)c2)=C(O)C1c1ccccc1 (centres undefined)
active: growth inhibition [3] 94%
inactive: inhibition [1] 0% | inhibition [2] -7% | outcome [4] | outcome [5] | outcome [6] | outcome [7]

N=C1SC(=Cc2cn[nH]c2-c2ccc(F)cc2)C(=O)N1c1nccs1
inactive: inhibition [1] 28% | inhibition [2] -3% | outcome [4] | outcome [5] | outcome [6] | outcome [7]
active: growth inhibition [3] 91%

Cc1csc2nc(C(C)c3ccc(NC(=O)c4cccs4)cc3)oc(=O)c12 (centres undefined)
active: growth inhibition [3] 90%
inactive: inhibition [1] -5% | inhibition [2] -3% | outcome [4] | outcome [5] | outcome [6] | outcome [7]

C=CCOc1cc(Cc2cnc(N)nc2N)cc(OC)c1OC
active: growth inhibition [3] 81%
inactive: inhibition [1] -14% | inhibition [2] 2% | outcome [4] | outcome [5] | outcome [6] | outcome [7]

Oc1ccc(CNCC2CCN(CC3CCCCC3)CC2)cc1
active: growth inhibition [3] 82%
inactive: inhibition [1] 9% | inhibition [2] -1% | outcome [4] | outcome [5] | outcome [6] | outcome [7]

O=C(Nc1ccc(C(F)(F)F)cc1)c1cc(Cl)cc2[nH]c(C(F)(F)F)nc12
active: inhibition [1] 86% | growth inhibition [3] 102%
inactive: inhibition [2] -1% | outcome [4] | outcome [5] | outcome [6] | outcome [7]

Cc1ccc(-c2cnc3[nH]cc(-c4ccc(C(=O)O)c(C)c4)c3c2)cc1C
inactive: inhibition [1] 37% | inhibition [2] 0% | outcome [4] | outcome [5] | outcome [6] | outcome [7]
active: growth inhibition [3] 96%

CO/N=C(\C)c1ccc2c(c1)CCN(CCC1CCC(NC(=O)c3cccc(-c4noc(C)n4)c3)CC1)CC2 (centres undefined)
inactive: inhibition [1] 42% | inhibition [2] -1% | outcome [4] | outcome [5] | outcome [6] | outcome [7]
active: growth inhibition [3] 90%

— PubChem BioAssay
